Screens: PubChem, Center for Chemical Genomics, University of Michigan
Dicer inh: human Dicer pre-microRNA cleavage inhibition; cat-ELCCA pre-miR-21 Dicer processing, chemiluminescence; stronger effect = higher value; z-score at 25 µM; hit rate 6% among 47,000; AID 1347074; in the data active = z-score above about 3, passing the limit was not always enough;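 note: higher signal means more uncleaved substrate so more Dicer inhibition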
Target sequence (Q9UPY3 whole entry, looked up): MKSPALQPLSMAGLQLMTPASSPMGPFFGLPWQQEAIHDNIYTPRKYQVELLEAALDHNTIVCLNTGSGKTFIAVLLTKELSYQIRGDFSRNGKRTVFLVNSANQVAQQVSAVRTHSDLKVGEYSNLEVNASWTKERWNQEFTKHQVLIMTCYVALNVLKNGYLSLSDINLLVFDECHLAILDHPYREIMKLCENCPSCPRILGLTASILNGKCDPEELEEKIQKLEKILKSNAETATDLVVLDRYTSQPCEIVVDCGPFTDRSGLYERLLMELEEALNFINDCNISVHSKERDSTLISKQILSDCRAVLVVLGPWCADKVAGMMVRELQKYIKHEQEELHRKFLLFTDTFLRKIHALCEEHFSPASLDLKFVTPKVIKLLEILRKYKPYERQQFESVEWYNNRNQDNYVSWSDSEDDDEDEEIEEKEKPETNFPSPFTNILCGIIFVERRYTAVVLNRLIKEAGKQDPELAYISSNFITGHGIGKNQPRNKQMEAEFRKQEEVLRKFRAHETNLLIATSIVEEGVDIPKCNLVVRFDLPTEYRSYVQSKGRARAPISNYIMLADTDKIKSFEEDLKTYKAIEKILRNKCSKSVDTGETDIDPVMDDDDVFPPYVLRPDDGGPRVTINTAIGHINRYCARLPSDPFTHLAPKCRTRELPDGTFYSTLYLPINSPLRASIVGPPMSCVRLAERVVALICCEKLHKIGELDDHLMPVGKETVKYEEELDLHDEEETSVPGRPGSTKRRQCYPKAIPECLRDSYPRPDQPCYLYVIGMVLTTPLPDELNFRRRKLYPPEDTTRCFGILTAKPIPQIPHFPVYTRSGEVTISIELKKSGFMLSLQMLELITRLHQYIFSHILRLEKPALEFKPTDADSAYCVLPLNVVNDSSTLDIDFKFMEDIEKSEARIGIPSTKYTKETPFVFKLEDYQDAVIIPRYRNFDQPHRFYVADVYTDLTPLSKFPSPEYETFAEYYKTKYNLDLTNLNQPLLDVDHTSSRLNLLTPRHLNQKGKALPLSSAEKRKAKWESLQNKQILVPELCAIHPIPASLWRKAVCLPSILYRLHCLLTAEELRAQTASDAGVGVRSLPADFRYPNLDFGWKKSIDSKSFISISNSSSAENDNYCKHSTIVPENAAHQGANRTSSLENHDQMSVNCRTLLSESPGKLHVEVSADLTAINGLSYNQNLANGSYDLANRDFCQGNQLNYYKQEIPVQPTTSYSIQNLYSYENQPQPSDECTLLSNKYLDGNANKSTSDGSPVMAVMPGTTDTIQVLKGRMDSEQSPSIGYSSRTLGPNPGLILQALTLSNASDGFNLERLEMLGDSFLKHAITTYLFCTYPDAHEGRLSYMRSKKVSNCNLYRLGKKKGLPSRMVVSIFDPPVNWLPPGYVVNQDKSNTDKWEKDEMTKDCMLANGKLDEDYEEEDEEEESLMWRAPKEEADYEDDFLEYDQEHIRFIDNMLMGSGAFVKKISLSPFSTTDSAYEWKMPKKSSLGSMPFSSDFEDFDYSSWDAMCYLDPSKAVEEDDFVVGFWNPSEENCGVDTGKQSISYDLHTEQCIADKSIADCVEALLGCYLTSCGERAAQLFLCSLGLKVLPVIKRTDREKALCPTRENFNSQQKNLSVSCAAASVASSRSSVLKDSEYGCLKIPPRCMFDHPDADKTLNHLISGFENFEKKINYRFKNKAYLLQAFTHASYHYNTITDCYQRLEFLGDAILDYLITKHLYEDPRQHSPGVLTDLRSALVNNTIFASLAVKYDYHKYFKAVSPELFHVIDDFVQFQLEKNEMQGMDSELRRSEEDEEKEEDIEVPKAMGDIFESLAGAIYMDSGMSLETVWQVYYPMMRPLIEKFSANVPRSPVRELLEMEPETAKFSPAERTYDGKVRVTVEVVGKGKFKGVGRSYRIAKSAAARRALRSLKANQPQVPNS
Of the large screens only hits and unclear results are named; the others gave an inactive call. Only a selection was taken, and hits are over-represented in it overall.

COc1ccc(S(=O)(=O)N(C(=O)C(C)C)c2ccc3oc(=O)sc3c2)cc1	none
CCCCc1ccc(NC(=O)Nc2ccc(N3CCN(C)CC3)cc2)c(C)c1	none
CCOC(=O)C1CC(=O)C(C(=O)OCC)CC1=O (configuration not stated)	none
Cc1csc(NC(=O)c2ccco2)c1C(=O)c1ccccc1	none
Cc1ccc(N=Cc2c(C)[nH]n(-c3ccccc3)c2=S)c(C)c1	none
Cc1c(CO)c2ccccc2n1Cc1ccccc1	none
Cc1ccc(C2Nc3ccccc3NC3=C2C(=O)CC(C)(C)C3)c(O)c1 (configuration not stated)	none
C=CCOc1ccc(C2/C(=C(\O)c3ccc(OC)cc3)C(=O)C(=O)N2Cc2ccncc2)cc1 (configuration not stated)	none
COc1ccc(OC)c(Nc2nc(-c3ccncc3)cs2)c1	none
Oc1ccc(Cl)cc1C1=NN2C(C1)c1ccccc1OC2c1ccsc1 (configuration not stated)	Dicer inh 6.7
c1ccc(CCc2nc3ccccc3[nH]2)cc1	Dicer inh 3.2
COc1ccc(C(=O)Oc2cccc3cccnc23)cc1OC	none
O=C(O)COCC(=O)Nc1ccc2c(c1)C(=O)OC2	none
Cc1cc2oc(-c3ccccc3)cc(=O)c2cc1Cl	none
CCC(C)c1ccc(NCN2C(=O)c3ccccc3C2=O)cc1 (configuration not stated)	Dicer inh 3.1
CCOC(=O)c1cc(C#N)c(Sc2ccccc2NC(=O)Nc2ccc(Cl)cc2)nc1C(F)(F)F	none
CCOC(=O)C1=C(C)Nc2ncnn2C1c1ccc(N(CC)CC)cc1 (configuration not stated)	none
Cc1ccc(-c2n[nH]c(=O)c3ccccc23)cc1S(=O)(=O)NC(C)(C)C	none
Cc1cc(C)nc(N2CC(=O)N(CCOc3ccc(Br)cc3)C2=O)n1	none
O=C1CC(c2cccc(Cl)c2)c2cc3c(cc2N1)OCO3 (configuration not stated)	none
CC(C)CCn1c(NCc2ccco2)nc2c1c(=O)[nH]c(=O)n2C	Dicer inh 3.6
COC(=O)c1cnc(N2CCCN(S(=O)(=O)c3ccsc3)CC2)nc1C(F)(F)F	none
CCOC(=O)c1c(C)n(C)c2cc(-c3ccc(Cl)cc3)c(O)cc12	none
CC1=C(C(=O)OCC(C)C)C(c2ccc3c(c2)OCO3)C2=C(CC(c3ccccc3)CC2=O)N1 (configuration not stated)	none
Cn1c(=O)c(I)c(O)c2ccccc21	Dicer inh 5.3
COCCOC(=O)C1=C(C)NC2=C(C(=O)CC(c3cccs3)C2)C1c1ccsc1 (configuration not stated)	none
Cc1ccn2cc(-c3cccc(S(=O)(=O)N4CCOCC4)c3)nc2c1	none
CC(C)(O)C#Cc1ccc(/C=N/Nc2ncc(C(F)(F)F)cc2Cl)cc1	none
Cc1ccc(S(=O)(=O)N2CCCC3(CCCCC3)C2)cc1	none
COc1cc(CCCCCc2cc(OC)c(C)cc2OC)c(OC)cc1C	none
COc1cccc(-c2nnc(SCc3cccc(Cl)c3)o2)c1	none
Cc1ccc(S(=O)(=O)Nc2ccc(O)c3cccnc23)cc1	Dicer inh 3.31
CC(C)CC(Nc1ncnc2sc3c(c12)CCC3)C(=O)O (configuration not stated)	none
COC(=O)C1=C(C)N=C2SC(C#N)=C(N)N2C1c1cccs1 (configuration not stated)	none
O=C1SC(Nc2cccc(Br)c2)C(=O)N1c1ccccc1 (configuration not stated)	none
Cc1c(N)cccc1-c1nc2ncccc2o1	none
CSc1nccc(-c2ccc(S(=O)(=O)n3nc(C)cc3C)s2)n1	none
CN(C)c1nc(N)c2c(ncn2C)n1	none
CSC(=S)N(C)NC(=O)Nc1c(-c2c(Cl)cccc2Cl)noc1C	none
Cc1cc(C)n(-c2nnc3c(n2)[nH]c2ccccc23)n1	none
COc1cc(C2Nc3nonc3NC3=C2C(=O)CC(C)(C)C3)cc(Br)c1O (configuration not stated)	none
Cc1cc(C)c2c(=O)[nH]c(SCC(=O)c3ccc(O)c(O)c3)nc2n1	Dicer inh 3.66
Cc1cc(C)c(S(=O)(=O)Nc2cccc(-c3cn4ccccc4n3)c2)c(C)c1	Dicer inh 3.7
CC1=C(C(=O)OCCc2ccccc2)C(c2ccc(C)s2)C2=C(CCCC2=O)N1 (configuration not stated)	none
COc1ccc(NC2=NC(C)(CO)CS2)cc1 (configuration not stated)	none
Cc1ccc(C(=O)OC[C@H]2O[C@@H](C#N)C[C@@H]2OC(=O)c2ccc(C)cc2)cc1	none
CCn1c(SCC(=O)O)nnc1-c1cc(Br)ccc1O	none
COc1ccc(Nc2nc(N)nc(CN3CCOCC3)n2)cc1	none
COc1cc(C)nc(SCC(N)=O)n1	none
O=C(Nc1ccc(F)cc1)c1cc2ccccc2o1	none
CC(Oc1ccc(Cl)cc1Cl)C(=O)NNC(=S)Nc1ccccc1 (configuration not stated)	none
Cc1onc(-c2ccccc2)c1-c1csc(N/N=C/c2ccccc2)n1	Dicer inh 4
COc1cc(OC)cc(C(C)(C)OC(=O)N2CCC[C@H]2C(=O)O)c1	none
COc1ccc2c(c1)CCc1c-2nc2ccccc2c1N1CCOCC1	none
COc1ccc(O)c(C2=NN3C(C2)c2cc(Br)ccc2OC3c2ccsc2)c1 (configuration not stated)	none
O=C(Nc1ccccc1C(=O)O)OCC1c2ccccc2-c2ccccc21	Dicer inh 5.23
CS(=O)(=O)Nc1ccc(S(=O)(=O)Nc2ncccn2)cc1	none
C=CCOc1cccc(C(Nc2cc(C)ccn2)c2ccc3cccnc3c2O)c1 (configuration not stated)	Dicer inh 8.33
O=C(/C(=N\O)c1ccccc1)c1ccccc1	none
CCOC(=O)C(=CNNC(=O)CCc1ccc(O)cc1)C(=O)OCC	none
O=S(c1ccc(Cl)cc1)c1ccc(-c2ccccn2)s1 (configuration not stated)	none
CCN(CC)Cc1nc2ccccc2[nH]1	Dicer inh 3.4
O=[N+]([O-])c1ccc(Sc2ssc(=S)c2-c2ccccc2)nc1	none
Cc1c(C)c(C)c(S(=O)(=O)Oc2c(Cl)cccc2Cl)c(C)c1C	Dicer inh 6.9
CCOC(=O)CNC(=O)c1ccc(Cl)cc1	none
O=C(Oc1nsnc1N1CCOCC1)N1CCOCC1	Dicer inh 3.1
CCOc1cc(Cl)c(C2C(C(=O)OC)=C(C)NC3=C2C(=O)c2ccccc23)cc1OC (configuration not stated)	none
Cc1cc(O)ccc1Nc1nc(-c2ccccn2)cs1	Dicer inh 5.4
c1ccc2[nH]c(CCCc3nc4ccccc4[nH]3)nc2c1	none
O=C(Nc1ccc2ccccc2n1)Nc1ccccc1F	none
Cc1ccnc(NC(c2cccc(F)c2)c2ccc3ccc(C)nc3c2O)c1 (configuration not stated)	Dicer inh 6.08
CSc1nc(CSc2ccccc2)nc(N)c1C#N	none
COc1ccccc1N1CCN(C(=O)c2cc(C)on2)CC1	none
COc1ccc(OCCC(=O)NNC(=S)NC2CC3C=CC2C3)cc1 (configuration not stated)	none
CCOc1ccc(Br)cc1C1C(C(=O)OC(C)C)=C(C)Nc2nnnn21 (configuration not stated)	none
COc1ccc(Oc2ccc([N+](=O)[O-])cc2-c2nc3cccc(C)c3c(=O)o2)cc1	none
CC(=O)n1nc(-c2cccnc2)nc1N	Dicer inh 5.5
COc1cccc(C2Nc3ccc4ccccc4c3C3=C2C(=O)CC(C)(C)C3)c1OC (configuration not stated)	none
COC(=O)c1sccc1-n1cc(C#N)c(=O)[nH]c1=O	none
N#CC(C(=O)c1ccccc1)=C1SCCCS1	none
CCCCSc1nnc2c(n1)OC(C)=Nc1ccccc1-2	Dicer inh 3.2
Cc1ccc(-c2csc(-c3ccc(C4SCCS4)cc3)n2)c(C)c1	none
Cc1ccc(N=Nc2c(Nc3ccccc3Cl)[nH]n(C)c2=O)cc1	none
Cc1cc2n(n1)C(c1cccs1)Nc1c(C)cccc1-2 (configuration not stated)	none
CCCC(=O)N(c1ccc2oc(=O)sc2c1)S(=O)(=O)c1ccc(F)cc1C	none
